20 compounds from the supplement of paper PMC10127200 can be followed below.

What all share (assay): Euclidean distance of Cell Painting phenotypic profile (signed KS, 77 features) to DMSO centroid (dimensionless distance); 5 or 10 uM (library dependent); higher = stronger phenotypic change vs DMSO (phenoactivity)
What all share (conditions): 48 h

The subject of assay [1] is 786-O. The method in brief: (§1)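 Stained cells were imaged confocally at 20X with 9 fields per well, after 48 h of exposure to library compounds at 10 or 5 uM (set by library; 0.1% DMSO final). The cells were five cancer lines and a healthy fibroblast line. From the images, Harmony extracted 77 features, each expressed as a signed Kolmogorov-Smirnov statistic relative to same-plate vehicle wells. Phenoactivity is measured as Euclidean distance to the median vehicle profile, using plate-position-corrected, correlation-weighted profiles averaged across replicates at the top dose.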

The subject of assay [2] is A549. Put shortly: as §1
The subject of assay [3] is DU145. The method in brief:
as §1

The subject of assay [4] is FB. The method in brief:
as §1

In assay [5] the test system is HEPG2. Put shortly:
as §1

The subject of assay [6] is OVCAR4. Put shortly:
as §1

Structures can show the parent of a compound that is named as a salt.

As for `C[C@@H]1[C@H](O)[C@@H](C)/C=C/C=C/C=C/C=C/C=C/C=C/C=C/[C@H](O[C@@H]2O[C@H](C)[C@@H](O)[C@H](N)[C@@H]2O)C[C@@H]2O[C@](O)(C[C@@H](O)C[C@@H](O)[C@H](O)CC[C@@H](O)C[C@@H](O)CC(=O)O[C@H]1C)C[C@H](O)[C@H]2C(=O)O` [Amphotericin B], the Euclidean distance in assay [1] amounted to 1.91; in assay [2] it was 1.67; in assay [3], 1.91; in assay [4] it was 3.03; in assay [5], 1.43; in assay [6] it was 1.93.
On to `C[n+]1ccccc1C=NO` [Pralidoxime Iodide], for which the Euclidean distance in assay [1] came out at 1.45; in assay [2] it was 0.771; in assay [3] it was 0.975; in assay [4], 0.641; in assay [5], 0.434; in assay [6] it was 0.907.
As for `CCCOc1ccc(S(=O)(=O)NCCC2CCCN2C)cc1-c1nc2c(CCC)nn(C)c2c(=O)[nH]1` (stereo not given) [Udenafil], the Euclidean distance came to 1.13 in assay [1]; 1.12 in assay [2]; 1.49 in assay [3]; 1.77 in assay [4]; 1.61 in assay [5]; 1.41 in assay [6].
In the case of `OB1OCc2cc(F)ccc21` [Tavaborole (AN-2690)], the Euclidean distance in assay [1] turned out to be 0.735; in assay [2] it was 0.76; in assay [3], 0.961; in assay [4], 1.16; in assay [5], 0.354; in assay [6], 0.974.
As for `CN1C(=O)C(Cc2c[nH]c3ccccc23)NC1=S` (stereo not given) [Necrostatin-1], the Euclidean distance in assay [1] was determined as 1.05; in assay [2], 1.61; in assay [3], 1.1; in assay [4], 0.994; in assay [5], 0.953; in assay [6], 1.55.
As to `CCc1ccc(CCOc2ccc(CC3SC(=O)NC3=O)cc2)nc1` (stereo not given) [Pioglitazone], the Euclidean distance in assay [1] is 0.465; in assay [2], 0.586; in assay [3], 0.944; in assay [4] it was 0.666; in assay [5], 0.336; in assay [6], 0.891.
Take `CCNC(=O)CCC/C=C\C[C@@H]1[C@@H](/C=C/[C@@H](O)CCc2ccccc2)[C@H](O)C[C@@H]1O` [Bimatoprost]: the Euclidean distance is 1.63 in assay [1]; 1.42 in assay [2]; 0.906 in assay [3]; 1.4 in assay [4]; 0.869 in assay [5]; 1.27 in assay [6].
`CC(NCCC(c1ccccc1)c1ccccc1)c1ccccc1` (stereo not given) [Fendiline hydrochloride]: the Euclidean distance in assay [1] stood at 1.96; in assay [2], 2.16; in assay [3], 1.45; in assay [4], 1.24; in assay [5], 2.42; in assay [6] it was 1.41.
For `Cc1cc(-c2ccc(/N=N/c3ccc4c(S(=O)(=O)O)cc(S(=O)(=O)O)c(N)c4c3O)c(C)c2)ccc1/N=N/c1ccc2c(S(=O)(=O)O)cc(S(=O)(=O)O)c(N)c2c1O` [Evans Blue], the Euclidean distance was 0.929 in assay [1]; 0.808 in assay [2]; 0.955 in assay [3]; 1.65 in assay [4]; 0.481 in assay [5]; 1.37 in assay [6].
Consider `Cc1ccc(-c2c(-c3nn(C)c4ncnc(N5CC[C@H](N6CCCCC6)C5)c34)cnn2C)cc1`, for which the Euclidean distance in assay [1] came to 0.748; in assay [2] it was 0.927; in assay [3], 0.814; in assay [4], 1.22; in assay [5], 0.843; in assay [6], 1.27.
As to `OCc1cc(C(O)CNCCCCCCOCCCCc2ccccc2)ccc1O` (stereo not given) [Salmeterol Xinafoate], the Euclidean distance in assay [1] is 1.27; in assay [2], 1.68; in assay [3], 1.58; in assay [4] it was 2.11; in assay [5], 2.19; in assay [6], 1.28.
`CC(=O)OC[C@H]1O[C@@H]([S-])[C@H](OC(C)=O)[C@@H](OC(C)=O)[C@@H]1OC(C)=O.CCP(CC)CC.[Au+]` [Auranofin]: the Euclidean distance in assay [1] was 5.67; in assay [2] it was 4.89; in assay [3] it was 6.36; in assay [4], 6.74; in assay [5], 3.39; in assay [6] it was 5.08.
As for `CN1CCCC(n2nc(Cc3ccc(Cl)cc3)c3ccccc3c2=O)CC1` (stereo not given) [Azelastine HCl], the Euclidean distance was 1.09 in assay [1]; 0.991 in assay [2]; 0.881 in assay [3]; 2.15 in assay [4]; 1.14 in assay [5]; 0.789 in assay [6].
Consider `CCn1c(N)c(C(=O)NC)c(=O)c2ccc(C#CC(C)(O)COC)nc21` (stereo not given), for which the Euclidean distance in assay [1] is 0.634; in assay [2] it was 0.765; in assay [3], 0.681; in assay [4], 1.97; in assay [5], 1.53; in assay [6] it was 0.668.
`CO[C@@H]1[C@@H](O[C@@H]2O[C@H](C)[C@@H](O[C@H]3C[C@@](C)(O)[C@@H](O)[C@H](C)O3)[C@H](N(C)C)[C@H]2O)[C@@H](CC=O)C[C@@H](C)[C@@H](O[C@H]2CC[C@H](N(C)C)[C@@H](C)O2)/C=C/C=C/C[C@@H](C)OC(=O)C[C@H]1OC(C)=O` [Acetylspiramycin (ASPM)]: the Euclidean distance amounted to 0.993 in assay [1]; 1.5 in assay [2]; 2.15 in assay [3]; 1.66 in assay [4]; 1.45 in assay [5]; 1.73 in assay [6].
In the case of `CCCCCCCCCCCC1=C(O)C(=O)C=C(O)C1=O` [Embelin], the Euclidean distance was 1.85 in assay [1]; 1.18 in assay [2]; 1.4 in assay [3]; 1.6 in assay [4]; 1.16 in assay [5]; 1.88 in assay [6].
Turning to `Clc1ccc2c(c1)C(N1CCNCC1)=Nc1ccccc1O2` [Amoxapine], the Euclidean distance in assay [1] amounted to 1.43; in assay [2], 1.02; in assay [3], 1.12; in assay [4], 1.06; in assay [5], 0.744; in assay [6] it was 1.09.
On to `O=C1NC(=O)/C(=C/c2ccc3c(c2)OC(F)(F)O3)S1`, for which the Euclidean distance in assay [1] was found to be 1.35; in assay [2], 1.7; in assay [3], 1.51; in assay [4], 1.44; in assay [5] it was 1.13; in assay [6] it was 0.892.
With `Nc1cc(C(Cl)=C(Cl)Cl)c(S(N)(=O)=O)cc1S(N)(=O)=O` [Clorsulon], the Euclidean distance in assay [1] was 1.15; in assay [2], 0.636; in assay [3] it was 0.797; in assay [4], 0.676; in assay [5] it was 0.743; in assay [6] it was 1.18.
On to `COc1ccc(C(=O)CC(=O)c2ccc(C(C)(C)C)cc2)cc1` [Avobenzone], for which the Euclidean distance was determined as 1.41 in assay [1]; 0.547 in assay [2]; 0.714 in assay [3]; 1.02 in assay [4]; 0.762 in assay [5]; 0.989 in assay [6].
